# “And” between values parts separate entries of the source, which are not always exact repeats. Equal entries are not always repeated. About 83,000 compounds went through this panel and 20% of them were active in at least one assay; those are over-represented in the sample as a whole.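 Step 1: grow cells in 96-well plates. Step 2: add test compound at a single concentration. Step 3: incubate 48 h. Step 4: record percent growth.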 The source made the active and inactive calls. How the source made its calls: active means growth percent below 10; inactive means the rest.
# Tests used:
# Assay in all cases: NCI-60 one-dose screen, 48 h (100 = growth as untreated, 0 = no growth, -100 = all killed)
# HCT-15 colon = test system: HCT-15 colon
# SNB-75 CNS = test system: SNB-75 CNS
# SNB-19 CNS = test system: SNB-19 CNS
# U251 CNS = test system: U251 CNS
# PC-3 prostate = test system: PC-3 prostate
# SK-MEL-5 melanoma = test system: SK-MEL-5 melanoma
# UACC-62 melanoma = test system: UACC-62 melanoma
# LOX IMVI melanoma = test system: LOX IMVI melanoma
# SK-MEL-28 melanoma = test system: SK-MEL-28 melanoma
# SK-MEL-2 melanoma = test system: SK-MEL-2 melanoma
# EKVX NSCLC = test system: EKVX NSCLC
# SN12C renal = test system: SN12C renal
# UO-31 renal = test system: UO-31 renal
# TK-10 renal = test system: TK-10 renal
# ACHN renal = test system: ACHN renal
# CAKI-1 renal = test system: CAKI-1 renal
# A498 renal = test system: A498 renal
# CCRF-CEM leukemia = settings: 10 µM
smiles,measurement,setting,value
CN(CC(=O)O)c1ccc(/C=C/c2ccnc3ccccc23)cc1,growth,HCT-15 colon; 10 µM,84.5% (inactive)
same,growth,SNB-75 CNS; 10 µM,90.3% (inactive)
same,growth,SNB-19 CNS; 10 µM,87.9% (inactive)
same,growth,U251 CNS; 10 µM,80.3% (inactive)
same,growth,PC-3 prostate; 10 µM,71.2% (inactive)
same,growth,SK-MEL-5 melanoma; 10 µM,93% (inactive)
same,growth,UACC-62 melanoma; 10 µM,72.3% (inactive)
same,growth,LOX IMVI melanoma; 10 µM,94.8% (inactive)
same,growth,SK-MEL-28 melanoma; 10 µM,100% (inactive)
same,growth,SK-MEL-2 melanoma; 10 µM,89% (inactive)
same,growth,EKVX NSCLC; 10 µM,69.6% (inactive)
same,growth,SN12C renal; 10 µM,85.2% (inactive)
same,growth,UO-31 renal; 10 µM,61.7% (inactive)
same,growth,TK-10 renal; 10 µM,98.7% (inactive)
same,growth,ACHN renal; 10 µM,89.1% (inactive)
same,growth,CAKI-1 renal; 10 µM,92.9% (inactive)
same,growth,A498 renal; 10 µM,97.1% (inactive)
O=S(=O)(c1cc(Cl)ccc1O)c1cc(Cl)ccc1O,growth,HCT-15 colon; 10 µM,94.2% (inactive)
same,growth,SNB-75 CNS; 10 µM,77.1% (inactive)
same,growth,SNB-19 CNS; 10 µM,91.8% (inactive)
same,growth,U251 CNS; 10 µM,76.7% (inactive)
same,growth,PC-3 prostate; 10 µM,80.6% (inactive)
same,growth,SK-MEL-5 melanoma; 10 µM,53.5% (inactive)
same,growth,UACC-62 melanoma; 10 µM,31.1% (inactive)
same,growth,LOX IMVI melanoma; 10 µM,93.5% (inactive)
same,growth,SK-MEL-28 melanoma; 10 µM,87.5% (inactive)
same,growth,SK-MEL-2 melanoma; 10 µM,64% (inactive)
same,growth,EKVX NSCLC; 10 µM,100% (inactive)
same,growth,SN12C renal; 10 µM,80.4% (inactive)
same,growth,UO-31 renal; 10 µM,71.8% (inactive)
same,growth,TK-10 renal; 10 µM,87.5% (inactive)
same,growth,ACHN renal; 10 µM,84.9% (inactive)
same,growth,CAKI-1 renal; 10 µM,92.1% (inactive)
same,growth,A498 renal; 10 µM,59.6% (inactive)
CC(=O)O[C@H]1C(=O)[C@@]2(C)[C@H]([C@H](OC(=O)c3ccccc3)[C@]3(O)C[C@H](OC(=O)[C@H](O)[C@@H](NC(=O)c4ccccc4)c4ccccc4)C(C)=C1C3(C)C)[C@]1(OC(C)=O)CO[C@@H]1C[C@@H]2O,growth,HCT-15 colon; 0.01 µM,87.3% (inactive)
same,growth,HCT-15 colon; 2.5 µM,13.2% (inactive)
same,growth,HCT-15 colon; 5 µM,12.4% (inactive)
same,growth,HCT-15 colon; 10 µM,-26.2% (active) and 11.5% (inactive)
same,growth,SNB-75 CNS; 0.01 µM,-1.17% (active)
same,growth,SNB-75 CNS; 2.5 µM,-28% (active)
same,growth,SNB-75 CNS; 5 µM,-16.7% (active)
same,growth,SNB-75 CNS; 10 µM,-38.5% (active) and -19.3% (active)
same,growth,SNB-19 CNS; 0.01 µM,30% (inactive)
same,growth,SNB-19 CNS; 2.5 µM,25.9% (inactive)
same,growth,SNB-19 CNS; 5 µM,30.1% (inactive)
same,growth,SNB-19 CNS; 10 µM,31.4% (inactive) and 35.6% (inactive)
same,growth,U251 CNS; 0.01 µM,27.9% (inactive)
same,growth,U251 CNS; 2.5 µM,12.3% (inactive)
same,growth,U251 CNS; 5 µM,13.9% (inactive)
same,growth,U251 CNS; 10 µM,10.6% (inactive) and 15.9% (inactive)
same,growth,PC-3 prostate; 0.01 µM,25% (inactive)
same,growth,PC-3 prostate; 2.5 µM,26.2% (inactive)
same,growth,PC-3 prostate; 5 µM,34.7% (inactive)
same,growth,PC-3 prostate; 10 µM,-45.5% (active) and 37.3% (inactive)
same,growth,SK-MEL-5 melanoma; 0.01 µM,18% (inactive)
same,growth,SK-MEL-5 melanoma; 2.5 µM,4.29% (active)
same,growth,SK-MEL-5 melanoma; 5 µM,17.5% (inactive)
same,growth,SK-MEL-5 melanoma; 10 µM,34.6% (inactive) and 13% (inactive)
same,growth,UACC-62 melanoma; 0.01 µM,24.9% (inactive)
same,growth,UACC-62 melanoma; 2.5 µM,34.2% (inactive)
same,growth,UACC-62 melanoma; 5 µM,40.3% (inactive)
same,growth,UACC-62 melanoma; 10 µM,41.8% (inactive) and 42.9% (inactive)
same,growth,LOX IMVI melanoma; 0.01 µM,35.4% (inactive)
same,growth,LOX IMVI melanoma; 2.5 µM,9.12% (active)
same,growth,LOX IMVI melanoma; 5 µM,42.1% (inactive)
same,growth,LOX IMVI melanoma; 10 µM,35.1% (inactive) and 42.3% (inactive)
same,growth,SK-MEL-28 melanoma; 2.5 µM,71.3% (inactive)
same,growth,SK-MEL-28 melanoma; 5 µM,76.6% (inactive)
same,growth,SK-MEL-28 melanoma; 10 µM,75.7% (inactive)
same,growth,SK-MEL-2 melanoma; 0.01 µM,72.5% (inactive)
same,growth,SK-MEL-2 melanoma; 2.5 µM,3.85% (active)
same,growth,SK-MEL-2 melanoma; 5 µM,21.3% (inactive)
same,growth,SK-MEL-2 melanoma; 10 µM,25.7% (inactive) and 32% (inactive)
same,growth,EKVX NSCLC; 0.01 µM,60.7% (inactive)
same,growth,EKVX NSCLC; 2.5 µM,35% (inactive)
same,growth,EKVX NSCLC; 5 µM,40.5% (inactive)
same,growth,EKVX NSCLC; 10 µM,47.1% (inactive) and 41.5% (inactive)
same,growth,SN12C renal; 0.01 µM,46.3% (inactive)
same,growth,SN12C renal; 2.5 µM,25.5% (inactive)
same,growth,SN12C renal; 5 µM,32% (inactive)
same,growth,SN12C renal; 10 µM,55.6% (inactive) and 33.2% (inactive)
same,growth,UO-31 renal; 0.01 µM,103% (inactive)
same,growth,UO-31 renal; 2.5 µM,42.6% (inactive)
same,growth,UO-31 renal; 5 µM,42.7% (inactive)
same,growth,UO-31 renal; 10 µM,9.24% (active) and 39.3% (inactive)
same,growth,TK-10 renal; 0.01 µM,87.7% (inactive)
same,growth,TK-10 renal; 2.5 µM,44.7% (inactive)
same,growth,TK-10 renal; 5 µM,46.1% (inactive)
same,growth,TK-10 renal; 10 µM,18.4% (inactive) and 43.6% (inactive)
same,growth,ACHN renal; 0.01 µM,95.3% (inactive)
same,growth,ACHN renal; 2.5 µM,42.4% (inactive)
same,growth,ACHN renal; 5 µM,44.8% (inactive)
same,growth,ACHN renal; 10 µM,25.4% (inactive) and 43.1% (inactive)
same,growth,CAKI-1 renal; 0.01 µM,93.4% (inactive)
same,growth,CAKI-1 renal; 2.5 µM,22.2% (inactive)
same,growth,CAKI-1 renal; 5 µM,23.1% (inactive)
same,growth,CAKI-1 renal; 10 µM,25.1% (inactive) and 23.4% (inactive)
same,growth,A498 renal; 0.01 µM,61.7% (inactive)
same,growth,A498 renal; 2.5 µM,74.4% (inactive)
same,growth,A498 renal; 5 µM,96.2% (inactive)
same,growth,A498 renal; 10 µM,93.6% (inactive) and 52.1% (inactive)
O=C1c2cccc3cc([N+](=O)[O-])cc(c23)C(=O)N1CCN1CCCC1,growth,HCT-15 colon; 10 µM,-7.27% (active)
same,growth,SNB-75 CNS; 10 µM,-15.1% (active)
same,growth,SNB-19 CNS; 10 µM,-0.129% (active)
same,growth,U251 CNS; 10 µM,-12.3% (active)
same,growth,PC-3 prostate; 10 µM,14.4% (inactive)
same,growth,SK-MEL-5 melanoma; 10 µM,-88.6% (active)
same,growth,UACC-62 melanoma; 10 µM,-66.1% (active)
same,growth,LOX IMVI melanoma; 10 µM,-65.9% (active)
same,growth,SK-MEL-28 melanoma; 10 µM,-36.5% (active)
same,growth,SK-MEL-2 melanoma; 10 µM,4.73% (active)
same,growth,EKVX NSCLC; 10 µM,10.9% (inactive)
same,growth,SN12C renal; 10 µM,-18.2% (active)
same,growth,UO-31 renal; 10 µM,-42.8% (active)
same,growth,TK-10 renal; 10 µM,-11.3% (active)
same,growth,ACHN renal; 10 µM,-57.9% (active)
same,growth,CAKI-1 renal; 10 µM,-14% (active)
same,growth,A498 renal; 10 µM,-64.4% (active)
same,growth,CCRF-CEM leukemia,-5.62% (active)
Nc1nc(N)c2cc(Sc3ccc4ccccc4c3)ccc2n1,growth,HCT-15 colon; 10 µM,22.6% (inactive)
same,growth,SNB-75 CNS; 10 µM,53.5% (inactive)
same,growth,SNB-19 CNS; 10 µM,35.7% (inactive)
same,growth,U251 CNS; 10 µM,27.4% (inactive)
same,growth,PC-3 prostate; 10 µM,35.6% (inactive)
same,growth,SK-MEL-5 melanoma; 10 µM,23.4% (inactive)
same,growth,UACC-62 melanoma; 10 µM,27.3% (inactive)
same,growth,LOX IMVI melanoma; 10 µM,21% (inactive)
same,growth,SK-MEL-28 melanoma; 10 µM,61.7% (inactive)
same,growth,SK-MEL-2 melanoma; 10 µM,75.3% (inactive)
same,growth,EKVX NSCLC; 10 µM,38.2% (inactive)
same,growth,SN12C renal; 10 µM,27.9% (inactive)
same,growth,UO-31 renal; 10 µM,22% (inactive)
same,growth,TK-10 renal; 10 µM,49.5% (inactive)
same,growth,ACHN renal; 10 µM,28.2% (inactive)
same,growth,CAKI-1 renal; 10 µM,17.3% (inactive)
same,growth,A498 renal; 10 µM,58.5% (inactive)

# Source: PubChem BioAssay (NCI)
